Compounds with a hit are over-represented: about 2.3% of the library has one in this group of screens.
FBPA coupling cs – counter-screen for Giardia aldolase inhibitors: coupling enzyme system; AID 2472; 290,000 tested, 0.67% active; activity change, negative = inhibition, % at 58.2 µM, hits read low; coupling enzyme system counterscreen, AmpLite Red fluorescence; in the data active means activity change below about -30%
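Compounds tested against the coupling enzymes alone at 57.5 uM final; readout was AmpLite Red fluorescence (525/598 nm) after 20 min at RT.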
USP1 inh – USP1/UAF1 (human) deubiquitinase inhibition; recombinant USP1/UAF1, Ub-Rhodamine cleavage fluorescence; 390,000 tested, 0.23% active; Potency, µM (top dose mostly 57.1 µM), for the others: top-dose activity change, negative = inhibition, hits mostly inhibitors; O94782; further: potency means the concentration at half of the fitted maximal effect; nearly all actives have a fitted effect of over 60% in size
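In this screen, compounds sit with the deubiquitinase complex (1nM) for 15 min at room temperature before Ub-Rho is added at 150nM final. Fluorescence rise is then followed for 6 reads every 60 seconds.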
Tau fluor cs – counter-screen for tau fibril formation inhibitors; tau K18 P301L Alexa594 fluorescence, heparin fibrillization; Potency, µM (series often up to 57.7 µM), inactives show top-dose activity change, negative = decrease; 280,000 tested, 0.93% active; further: potency means the concentration at half of the fitted maximal effect; nearly all actives have a fitted effect of over 55% in size
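Human K18 P301L tau (15 uM unlabeled plus 0.24 uM Alexa 594-labeled, final) in 100 mM sodium acetate pH 7 was mixed with compound and 20 uM heparin and incubated 6 hr at 37 C.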
Tau fibril FP – tau fibrillization inhibition (FP) | P10636 | K18 P301L tau heparin fibrillization, Alexa594 FP, 6 h | Potency, µM (highest dose often 57.7 µM), for inactives: top-dose activity, negative = inhibition, actives largely listed as inhibitors | 280,000 tested, 0.39% active | AID 1468; further: potency means the concentration at half of the fitted maximal effect; nearly all actives have a fitted effect of over 55% in size
Target sequence (P10636 561-689 P618L limits assumed): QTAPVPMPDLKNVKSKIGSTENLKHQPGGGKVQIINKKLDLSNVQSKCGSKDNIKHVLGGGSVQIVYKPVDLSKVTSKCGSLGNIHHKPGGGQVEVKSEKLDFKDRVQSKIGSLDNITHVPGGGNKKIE
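Read-out: fluorescence polarization of Alexa 594-labeled tau (0.24 uM), 555 nm excitation, 632 nm emission. Mixtures held 15 uM unlabeled K18 P301L, compound and 20 uM heparin, pH 7 acetate buffer, incubated 6 hr at 37 C.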
Tau ThT inhib – inhibitors of human tau fibril formation, thioflavin T binding; 270,000 tested, 2.1% active; recombinant tau K18 P301L (four-repeat tau fragment), heparin-induced fibrillization, ThT fluorescence; AID 1460; P10636; Potency, µM (top dose mostly 57.4 µM), inactives show at the top dose activity, negative = inhibition, usual class: inhibitors; further: potency means the concentration at half of the fitted maximal effect; nearly all actives have a fitted effect of over 55% in size
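Recombinant human tau K18 fragment […] carrying P301L, 15 uM unlabeled plus 0.24 uM Alexa 594-labeled, was fibrillized with 20 uM heparin in 100 mM sodium acetate pH 7 for 6 hr at 37 C; 30 uM ThT fluorescence read after 1 hr.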
* hit, by the source's call; [ ] = another dose, or the depositor's remark. Unless noted, the call rests on the fitted dose curve; in most records, active means well fitted curve in the direction sought with a large enough effect; inconclusive means small, poorly fitted or top-dose-only effect, or another doubt; inactive means no such curve, though single readings can be large; an effect the other way counts as inactive or inconclusive. On the % scale 0 is the no-effect control and ±100 the full control effect.

Results for C/C(=N/Nc1nc(-c2ccccc2F)nc2ccccc12)c1ccccc1O ?
FBPA coupling cs: 0; USP1 inh: -27%; Tau fluor cs: inconclusive; Tau fibril FP: 6%; Tau ThT inhib: 10µM*

Results for O=C1Nc2cc(Cl)cnc2N2CCCC12 (configuration not stated) ?
FBPA coupling cs: -9; USP1 inh: inconclusive; Tau fluor cs: inconclusive; Tau fibril FP: inconclusive; Tau ThT inhib: 14µM*

Results for CCOC(=O)c1c(C)oc2nc(C)nc(NCCc3ccc(SC)cc3)c12 ?
USP1 inh: 4%; Tau fluor cs: -7%; Tau fibril FP: -5%; Tau ThT inhib: inconclusive

What do the screens show for `CCSc1nnc(NC(=O)C(C)C)s1`?
FBPA coupling cs: 1; USP1 inh: -20%; Tau fluor cs: -3%; Tau fibril FP: -1%; Tau ThT inhib: -2%

Results for COc1ccc(NC(=O)C2=C(C)Nc3ncnn3C2c2ccc[nH]2)cc1 (configuration not stated) ?
USP1 inh: inconclusive; Tau fluor cs: -11%; Tau fibril FP: 1%; Tau ThT inhib: -4%

Results for Cc1ccc(/C=N/c2sc3c(c2C#N)CCC3)s1 ?
FBPA coupling cs: -2; USP1 inh: -2%; Tau fluor cs: -25%; Tau fibril FP: -4%; Tau ThT inhib: 2µM*

How did COc1cccc(C2C3=C(Nc4[nH]n(-c5ccccc5)c(=O)c42)c2ccccc2C3=O)c1 (configuration not stated) do in these assays?
FBPA coupling cs: -5; Tau fluor cs: inconclusive; Tau fibril FP: 0%; Tau ThT inhib: 5µM*

What do the screens show for `O=C(Nc1nc(-c2ccccc2)cs1)c1ccc(N2CCOCC2)c([N+](=O)[O-])c1`?
FBPA coupling cs: -2; USP1 inh: -2%; Tau fluor cs: inconclusive; Tau fibril FP: 5%; Tau ThT inhib: 8.9µM*

Results for Cc1c(N/N=C(\C#N)C(=O)c2ccccc2)c(=O)n(-c2ccccc2)n1C ?
FBPA coupling cs: 0; USP1 inh: -19%; Tau fluor cs: -20%; Tau fibril FP: -3%; Tau ThT inhib: inconclusive

How did N#C/C(=C\c1ccc(N2CCOCC2)c([N+](=O)[O-])c1)c1nc2ccccc2[nH]1 do in these assays?
FBPA coupling cs: -5; USP1 inh: 0%; Tau fluor cs: 22µM*[quencher]; Tau fibril FP: -7%; Tau ThT inhib: 5µM*

Results for Fc1cc(NC(=S)NCc2ccc(CNC(=S)Nc3ccc(Cl)c(F)c3)cc2)ccc1Cl ?
FBPA coupling cs: 1; USP1 inh: -24%; Tau fluor cs: -24%; Tau fibril FP: 4µM*; Tau ThT inhib: 17%

How did Cc1ccc(N=Cc2nc(-c3ccc(C)cc3)oc2O)cc1 do in these assays?
FBPA coupling cs: -1; USP1 inh: 2%; Tau fluor cs: -17%; Tau fibril FP: -9%; Tau ThT inhib: inconclusive

What do the screens show for `Cc1[nH]c2ccccc2c1/C=N/Nc1nc(Nc2ccc(F)cc2)nc(N2CCOCC2)n1`?
FBPA coupling cs: -1; USP1 inh: -12%; Tau fluor cs: 32µM*[quencher]; Tau fibril FP: inconclusive; Tau ThT inhib: 28µM*

Results for O=C(NC1(O)C(=O)c2ccccc2C1=O)c1ccc(C(F)(F)F)cc1 ?
FBPA coupling cs: -19; USP1 inh: 16µM*; Tau fluor cs: -15%; Tau fibril FP: inconclusive

Results for COc1ccc(NS(=O)(=O)c2ccc3nc(-c4ccccc4)[nH]c3c2)cc1 ?
USP1 inh: -18%; Tau fluor cs: inconclusive; Tau fibril FP: inconclusive; Tau ThT inhib: 6%

How did COc1ccccc1C(=O)OCc1cc(=O)n2c(C)csc2n1 do in these assays?
USP1 inh: -26%; Tau fluor cs: -8%; Tau fibril FP: -5%; Tau ThT inhib: -7%

How did COc1cc([N+](=O)[O-])cc(/C=N/NC(=O)c2ccc(NC(=O)c3ccc(C)cc3)cc2)c1O do in these assays?
FBPA coupling cs: 2; USP1 inh: -16%; Tau fluor cs: inconclusive; Tau fibril FP: 15%; Tau ThT inhib: 2µM*

What do the screens show for `COc1ccc(Oc2ncc3nc(-c4cccs4)c(=O)n(CCC#N)c3n2)cc1`?
FBPA coupling cs: -9

How did O=C(Nc1cccc(Br)c1)Nc1nc2c(s1)CCCCCC2 do in these assays?
USP1 inh: -11%; Tau fluor cs: 3.5µM*[quencher]; Tau fibril FP: inconclusive; Tau ThT inhib: -8%

How did COC(=O)C(C(C)=O)C1=C/C(=N\S(=O)(=O)c2ccc(C)cc2)c2ccccc2C1=O (configuration not stated) do in these assays?
FBPA coupling cs: -33*; USP1 inh: -20%; Tau fluor cs: inconclusive; Tau fibril FP: inconclusive; Tau ThT inhib: 32µM*

What do the screens show for `CCCCN(C)c1nc2c(S(=O)(=O)c3ccc(CC)cc3)nnn2c2ccc(Cl)cc12`?
USP1 inh: -6%; Tau fluor cs: -14%; Tau fibril FP: -10%; Tau ThT inhib: -2%

Results for CCOC(=O)Cc1csc(NC(=O)c2csc(C)c2)n1 ?
FBPA coupling cs: 0; USP1 inh: 0%; Tau fluor cs: -3%; Tau fibril FP: 6%; Tau ThT inhib: -15%

Results for O=S(=O)(Nc1ccc(N2CCOCC2)cc1)c1cccs1 ?
FBPA coupling cs: -4; USP1 inh: -18%; Tau fluor cs: -13%; Tau fibril FP: 12%; Tau ThT inhib: inconclusive

Results for COC(=O)/C=C1\SC(N2CCOCC2)=C(c2ccc(OC)cc2)C1=O ?
FBPA coupling cs: 6; USP1 inh: -23%; Tau fluor cs: -20%; Tau fibril FP: inconclusive; Tau ThT inhib: 28µM*

Results for Cc1ccc(NC(=O)N2CC=C(c3c[nH]c4ccccc34)CC2)cc1Cl ?
USP1 inh: inconclusive; Tau fluor cs: 14µM*[quencher]; Tau fibril FP: -10%; Tau ThT inhib: 6.3µM*

Results for C=CCOC(=O)C(C(C)=O)C(NC(=O)OC)c1cccs1 (configuration not stated) ?
FBPA coupling cs: 1; Tau fluor cs: -10%[11.6 µM]; Tau fibril FP: -9%[11.6 µM]; Tau ThT inhib: -11%[11.5 µM]

Results for CC(C)[C@H](NC(=O)[C@H](CCC(N)=O)NC(=O)CNC(=O)[C@@H]1CCCN1C(=O)[C@H](Cc1ccc(O)cc1)NC(=O)CN)C(=O)O ?
FBPA coupling cs: 1

How did O=c1[nH]n2c(=O)c3c([nH]c2c1N=Nc1cccc(Cl)c1)CCC3 do in these assays?
FBPA coupling cs: 1; USP1 inh: -14%; Tau fluor cs: 1%; Tau fibril FP: 2%; Tau ThT inhib: -1%

What do the screens show for `Cc1cc(C)cc(Nc2cc(C(=O)NCCCN(Cc3ccccc3)C(C)C)c3ccccc3n2)c1`?
USP1 inh: -18%; Tau fluor cs: 2.8µM*[quencher]; Tau fibril FP: inconclusive; Tau ThT inhib: -16%

What do the screens show for `O=C1CN(C(=O)c2ccc(S(=O)(=O)N3CCCC3)cc2)C(c2ccc(F)cc2)c2cc(Br)ccc2N1` (configuration not stated)?
USP1 inh: -3%; Tau fluor cs: -12%; Tau fibril FP: 3%; Tau ThT inhib: -6%

How did Cc1ccc(C(=O)c2coc3c2C(=O)C(=O)c2ccccc2-3)cc1 do in these assays?
FBPA coupling cs: -79*; USP1 inh: -18%; Tau fluor cs: inconclusive; Tau fibril FP: inconclusive; Tau ThT inhib: 2.2µM*

High-throughput results as filed in PubChem.
